{"source": "paper PMC5515408", "about": "“Sequence-specific DNA binding by MYC/MAX to low-affinity non-E-box motifs”", "note": "Over roughly 5,000 sequences, “log2 normalized fluorescence” has its median near 0.089; the highest 2% begin near 0.81. The list comes from a sample in which the highest values are over-represented; it also holds similar and randomly drawn sequences."}
{"biological_target": "MYC (p64);MAX (p21), in MYC:MAX (human;human, UniProt P01106-1;P61244-2 1-439;1-151, |)", "sequence (P01106 16-454, chain 1 of 2)": "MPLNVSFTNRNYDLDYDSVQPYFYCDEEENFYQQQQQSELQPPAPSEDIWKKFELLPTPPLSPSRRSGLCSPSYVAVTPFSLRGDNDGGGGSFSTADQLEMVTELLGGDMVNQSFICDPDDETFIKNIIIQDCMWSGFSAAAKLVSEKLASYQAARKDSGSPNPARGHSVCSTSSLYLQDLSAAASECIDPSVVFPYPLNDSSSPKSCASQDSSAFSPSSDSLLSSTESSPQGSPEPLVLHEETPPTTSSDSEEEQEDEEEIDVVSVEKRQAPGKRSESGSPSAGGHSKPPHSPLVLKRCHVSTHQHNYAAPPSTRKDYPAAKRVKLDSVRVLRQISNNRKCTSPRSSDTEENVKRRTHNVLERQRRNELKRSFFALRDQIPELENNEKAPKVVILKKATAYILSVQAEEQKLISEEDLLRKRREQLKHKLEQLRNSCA", "sequence (P61244 other isoform, or with tags, fused parts or gaps |, chain 2 of 2)": "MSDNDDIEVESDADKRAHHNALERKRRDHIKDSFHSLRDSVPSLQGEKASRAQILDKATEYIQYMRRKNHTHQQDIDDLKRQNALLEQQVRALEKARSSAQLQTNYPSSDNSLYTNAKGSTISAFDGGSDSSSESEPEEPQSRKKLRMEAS", "experiment": "protein-binding microarray (anti-MAX antibody); PBM: 15 mM Tris-HCl pH 7.5, 100 mM KCl, 0.075% NP40, 7.5 mM beta-mercaptoethanol, 375 ng/ul BSA, 8 ng/ul poly(dA-dT):(dA-dT), 550 ng complex, 60 min, room tempe; high values mean tight binding", "conditions": "protein: recombinant;recombinant; tags: 6xHis;6xHis; copies: 1;1; label: 3' end of printed strand (linker) attached to glass slide; dsDNA, one strand shown", "how_it_was_run": "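For each of ~5000 unique double-stranded 12-nt sequences, spotted in triplicate on a custom Agilent glass array, binding of His-tagged human MYC:MAX or MAX:MAX dimers is reported as log2 normalized fluorescence. The dimers (550 ng, E. coli-expressed) were incubated for 60 min at room temperature in Tris-KCl buffer, pH 7.5, with NP40, BSA and poly(dA-dT) competitor. Detection used anti-MAX and secondary antibodies with a 543 nm scan.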"}
{"sequence": "CCGGCTGGCACGCGGTCTTAATAGCTAAGATTACTATATCGACG", "binding signal": "0.784 log2 normalized fluorescence"}
{"sequence": "CCGGCTGACGTTGTGTATTAATAGCTAAGATTACTATATCGACG", "binding signal": "0.16 log2 normalized fluorescence"}
{"sequence": "CCGGCTGACACGTGCCCTTAATAGCTAAGATTACTATATCGACG", "binding signal": "0.7 log2 normalized fluorescence"}
{"sequence": "CCGGCTGACACGTGATCTTAATAGCTAAGATTACTATATCGACG", "binding signal": "0.744 log2 normalized fluorescence"}
{"sequence": "CCGGCTGAAGACCAGTATTAATAGCTAAGATTACTATATCGACG", "binding signal": "0.106 log2 normalized fluorescence"}
{"sequence": "CCGGCTGACGGCAGGTATTAATAGCTAAGATTACTATATCGACG", "binding signal": "-0.00507 log2 normalized fluorescence"}
{"sequence": "CCGGCAGACACGTGATATTAATAGCTAAGATTACTATATCGACG", "binding signal": "0.851 log2 normalized fluorescence"}
{"sequence": "CCGGCTGATACGTGGTCTTAATAGCTAAGATTACTATATCGACG", "binding signal": "0.408 log2 normalized fluorescence"}
{"sequence": "CCGGCTGAATGTTGGTATTAATAGCTAAGATTACTATATCGACG", "binding signal": "0.176 log2 normalized fluorescence"}
{"sequence": "CCGGCTGAGCAACTGTATTAATAGCTAAGATTACTATATCGACG", "binding signal": "0.128 log2 normalized fluorescence"}
{"sequence": "CCGGCGCCCACGTGGTATTAATAGCTAAGATTACTATATCGACG", "binding signal": "0.862 log2 normalized fluorescence"}
{"sequence": "CCGGCTGACCCTTGATATTAATAGCTAAGATTACTATATCGACG", "binding signal": "0.0562 log2 normalized fluorescence"}
{"sequence": "CCGGCTGAGTATACGTATTAATAGCTAAGATTACTATATCGACG", "binding signal": "0.0171 log2 normalized fluorescence"}
{"sequence": "CCGGCCGTCACGTGGTATTAATAGCTAAGATTACTATATCGACG", "binding signal": "0.809 log2 normalized fluorescence"}
{"sequence": "CCGGCTGAAACCGCGTATTAATAGCTAAGATTACTATATCGACG", "binding signal": "0.25 log2 normalized fluorescence"}
{"sequence": "CCGGCTGATCAAGGGTATTAATAGCTAAGATTACTATATCGACG", "binding signal": "0.0432 log2 normalized fluorescence"}
{"sequence": "CCGGCTTGCACGTGGTATTAATAGCTAAGATTACTATATCGACG", "binding signal": "1.01 log2 normalized fluorescence"}
{"sequence": "CCGGCGAACACGTGGTATTAATAGCTAAGATTACTATATCGACG", "binding signal": "0.76 log2 normalized fluorescence"}
{"sequence": "CCGGCAGTCACGTGGTATTAATAGCTAAGATTACTATATCGACG", "binding signal": "0.893 log2 normalized fluorescence"}
{"sequence": "CCGGCATGCACGTGGTATTAATAGCTAAGATTACTATATCGACG", "binding signal": "0.877 log2 normalized fluorescence"}
{"sequence": "CCGGCAGCCACGTTGTATTAATAGCTAAGATTACTATATCGACG", "binding signal": "0.643 log2 normalized fluorescence"}
{"sequence": "CCGGCTGAATAATTGTATTAATAGCTAAGATTACTATATCGACG", "binding signal": "-0.0392 log2 normalized fluorescence"}
{"sequence": "CCGGCTGACACGTGGTTTTAATAGCTAAGATTACTATATCGACG", "binding signal": "0.795 log2 normalized fluorescence"}
{"sequence": "CCGGCGGAGACGATGTTTTAATAGCTAAGATTACTATATCGACG", "binding signal": "0.0761 log2 normalized fluorescence"}
{"sequence": "CCGGCTGACACGTCATGTTAATAGCTAAGATTACTATATCGACG", "binding signal": "0.5 log2 normalized fluorescence"}
{"sequence": "CCGGCTGACACGTGCCTTTAATAGCTAAGATTACTATATCGACG", "binding signal": "0.722 log2 normalized fluorescence"}
{"sequence": "CCGGCTGAAACATCGTATTAATAGCTAAGATTACTATATCGACG", "binding signal": "0.226 log2 normalized fluorescence"}
{"sequence": "CCGGCTGATGATGCGTATTAATAGCTAAGATTACTATATCGACG", "binding signal": "0.112 log2 normalized fluorescence"}
{"sequence": "CCGGCTGACACGCGGTCTTAATAGCTAAGATTACTATATCGACG", "binding signal": "1.03 log2 normalized fluorescence"}
{"sequence": "CCGGCTGGGGCGTGGTATTAATAGCTAAGATTACTATATCGACG", "binding signal": "0.471 log2 normalized fluorescence"}
{"sequence": "CCGGCTGAAATGCCGTATTAATAGCTAAGATTACTATATCGACG", "binding signal": "0.0989 log2 normalized fluorescence"}
{"sequence": "CCGGCTGAGACGCGGTTTTAATAGCTAAGATTACTATATCGACG", "binding signal": "0.131 log2 normalized fluorescence"}
{"sequence": "CCGGCTGAGTTGTGGTATTAATAGCTAAGATTACTATATCGACG", "binding signal": "0.0821 log2 normalized fluorescence"}
{"sequence": "CCGGCCCTCACGTGGTATTAATAGCTAAGATTACTATATCGACG", "binding signal": "0.828 log2 normalized fluorescence"}
{"sequence": "CCGGCACCCACGTGGTATTAATAGCTAAGATTACTATATCGACG", "binding signal": "0.845 log2 normalized fluorescence"}
{"sequence": "CCGGCAGACACGCGATATTAATAGCTAAGATTACTATATCGACG", "binding signal": "0.437 log2 normalized fluorescence"}
{"sequence": "CCGGCTGACACGTGTAGTTAATAGCTAAGATTACTATATCGACG", "binding signal": "0.834 log2 normalized fluorescence"}
{"sequence": "CCGGCTGACACGTGTACTTAATAGCTAAGATTACTATATCGACG", "binding signal": "0.823 log2 normalized fluorescence"}
{"sequence": "CCGGCTGTCCCCTGGTATTAATAGCTAAGATTACTATATCGACG", "binding signal": "-0.00889 log2 normalized fluorescence"}
{"sequence": "CCGGCTGAAAGCATGTATTAATAGCTAAGATTACTATATCGACG", "binding signal": "0.491 log2 normalized fluorescence"}
{"sequence": "CCGGCTCGCACGTGGTATTAATAGCTAAGATTACTATATCGACG", "binding signal": "0.665 log2 normalized fluorescence"}
{"sequence": "CCGGCTGAAGAGGGGTATTAATAGCTAAGATTACTATATCGACG", "binding signal": "0.288 log2 normalized fluorescence"}
{"sequence": "CCGGCGGGCACGTGGTCTTAATAGCTAAGATTACTATATCGACG", "binding signal": "0.929 log2 normalized fluorescence"}
{"sequence": "CCGGCTTACACGTGGTATTAATAGCTAAGATTACTATATCGACG", "binding signal": "0.847 log2 normalized fluorescence"}
{"sequence": "CCGGCGTACACGTGGTATTAATAGCTAAGATTACTATATCGACG", "binding signal": "0.671 log2 normalized fluorescence"}
{"sequence": "CCGGCTGAGGGGAGGTATTAATAGCTAAGATTACTATATCGACG", "binding signal": "0.438 log2 normalized fluorescence"}
{"sequence": "CCGGCTGAGAGACGGTATTAATAGCTAAGATTACTATATCGACG", "binding signal": "-0.00994 log2 normalized fluorescence"}
{"sequence": "CCGGCAGAAACGTGTTATTAATAGCTAAGATTACTATATCGACG", "binding signal": "0.573 log2 normalized fluorescence"}
{"sequence": "CCGGCTGAATCAAAGTATTAATAGCTAAGATTACTATATCGACG", "binding signal": "-0.00984 log2 normalized fluorescence"}
{"sequence": "CCGGCTGAATTACCGTATTAATAGCTAAGATTACTATATCGACG", "binding signal": "0.041 log2 normalized fluorescence"}
{"sequence": "CCGGCTGGCACCCGGTATTAATAGCTAAGATTACTATATCGACG", "binding signal": "0.242 log2 normalized fluorescence"}
{"sequence": "CCGGCTGAGCATGCGTATTAATAGCTAAGATTACTATATCGACG", "binding signal": "0.461 log2 normalized fluorescence"}
{"sequence": "CCGGCTGAGGCTATGTATTAATAGCTAAGATTACTATATCGACG", "binding signal": "-0.0462 log2 normalized fluorescence"}
{"sequence": "CCGGCTGAGACGTGGTCTTAATAGCTAAGATTACTATATCGACG", "binding signal": "0.229 log2 normalized fluorescence"}
{"sequence": "CCGGCTAACACGTGCTTTTAATAGCTAAGATTACTATATCGACG", "binding signal": "0.969 log2 normalized fluorescence"}
{"sequence": "CCGGCCGACACGTGATATTAATAGCTAAGATTACTATATCGACG", "binding signal": "0.927 log2 normalized fluorescence"}
